According to PubChem BioAssay (NCATS):
Inconclusive results are not listed. Calls of active or inactive are those of the source. The call rests on the fitted dose curve; in most records, active means well fitted activation curve with a large enough effect; inconclusive means small, poorly fitted or top-dose-only effect; inactive means flat fitted curve, though single readings scatter.

assay: Cellular Toxicity (caspase-3) Hek293 (AID 664); details: HEK293 caspase-3 activation, DMSO = 0%, 100 µM tamoxifen = 100%; at 92.2 µM (top of the series);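 further: cells exposed to compound for 16 h at 37 °C before readout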
Text: NIH Chemical Genomics Center [NCGC]
NIH Molecular Libraries Screening Centers Network [MLSCN]
National Institutes of Environmental Health Sciences [NIEHS]
National Toxicology Program [NTP]
We have developed a 1536-well cell-based assay for quantitative high throughput screening (qHTS) against a number of cell lines to determine in vitro caspase 3/7 of small molecules. This particular assay uses the Hek 293 cell line which is derived from human embryonic kidney cells.
NCGC Assay Protocol Summary:
The Caspase-Glo 3/7 assay (Promega) is a homogeneous method to measure caspase-3 and caspase-7 activities in cultured cells. The quantitation of caspase 3/7 activity is based on the cleavage of a peptide-aminoluciferin substrate. After caspase cleaves the substrate the free aminoluciferin is liberated and serves as the substrate of luciferase, which generates the light. The luminescent signal is proportional to amount of caspase 3/7 activity present.
Using the Caspase-Glo 3/7 assay, the amount of caspase 3/7 activity was measured in the Hek 293 cell line with complete culture medium following compound treatment for 16 hours. The assay was performed in opaque white 1536-well plates. In the screen, tamoxifen and doxorubicin were used as positive controls. Library compounds were measured for their ability to cause the activation of caspase 3/7 in the cell line, as reflected by an increase in luminescence signal, in a concentration-dependent manner. Data were normalized to the controls for basal activity (DMSO only) and 100% stimulation (100 uM tamoxifen). AC50 values were determined from concentration-response data modeled with the standard Hill equation.
qHTS protocol for caspase 3/7 assay in Hek 293 cells
[Step] [Parameter] [Value] [Description]
2. Time; 5 hr; 37 °C incubation
4. Controls; 23 nL; Tamoxifen 0.23 uM to 100 uM & Doxorubicin 7.0 pM to 100 uM
5. Time; 16 hr; 37 °C incubation
6. Reagent; 5 uL; Caspase-Glo 3/7 reagent
7. Time; 20 min; Room Temperature
8. Detection; Luminescence; Viewlux plate reader
Keywords: caspase 3/7, apoptosis, Hek 293 cell line, luminescence, NTPHTS, NTPHTS_NCGC, NIEHS, EPA, DSSTox, MLSMR, MLSCN, NIH Roadmap, qHTS, NCGC

Row | Compound | caspase-3 activation
1 | C=CCO | 0.437% (inactive)
2 | CCCCCC[N+](=O)[O-] | -0.935% (inactive)
3 | CCCCOC(C)=O | -0.0829% (inactive)
4 | Clc1cccc2ccccc12 | -0.708% (inactive)
5 | O=[N+]([O-])/C=C/c1ccccc1 | -2.17% (inactive)
6 | c1ccoc1 | -1.2% (inactive)
7 | O=NN1CCCCC1 | -0.0969% (inactive)
8 | Cc1ccc(N)cc1Cl | 0.465% (inactive)
9 | COc1ccccc1N | 1.4% (inactive)
10 | [O-][Cl+2]([O-])O | -0.13% (inactive)
11 | S=c1[nH]c2ccccc2[nH]1 | 0.513% (inactive)
12 | C=CCCl | 0.123% (inactive)
13 | CCCCOC(=O)c1ccccc1N | 0.422% (inactive)
14 | Clc1ccc(C(Cl)(Cl)Cl)c(Cl)c1 | 0.186% (inactive)
15 | c1ccc(OCC2CO2)cc1 (stereo not given) | 0.633% (inactive)
16 | c1ccc(Nc2ccc(Nc3ccccc3)cc2)cc1 | -2.23% (inactive)
17 | Oc1cc(Cl)c(Cl)c(Cl)c1 | 11.5% (inactive)
18 | COC(=O)Nc1cccc(OC(=O)Nc2cccc(C)c2)c1 | 0.0585% (inactive)
19 | Nc1ccc(Oc2ccc(N)cc2)cc1 | -2.14% (inactive)
20 | c1ccc(P(c2ccccc2)c2ccccc2)cc1 | -0.936% (inactive)

Row | Compound | caspase-3 activation
21 | CCOC(=O)CBr | 1.06% (inactive)
22 | CCN(CC)CCO | 4.32% (inactive)
23 | ClCCCCl | -1.63% (inactive)
24 | CC(C)OC(=O)Cc1ccccc1 | 0.719% (inactive)
25 | ClC(Br)Br | -0.91% (inactive)
26 | O=[N+]([O-])c1cccc(O)c1 | 0.974% (inactive)
27 | Cc1ccccc1[N+](=O)[O-] | -0.618% (inactive)
28 | CC(C)(C)OOC(=O)c1ccccc1 | -1.73% (inactive)
29 | CN(C)C(=O)Nc1ccc(Cl)cc1 | 2.1% (inactive)
30 | Cc1ccc(N)cc1C | 0.308% (inactive)
31 | ClCCOCCCl | -1.83% (inactive)
32 | O=c1ccc(=O)[nH][nH]1 | -1% (inactive)
33 | CC(=O)NNc1ccccc1 | -1.37% (inactive)
34 | Nc1cc(Cl)ccc1Cl | -0.435% (inactive)
35 | Cc1ccc(N)c(N)c1 | 8.54% (inactive)
36 | c1ccc2c(c1)CCNC2 | -0.664% (inactive)
37 | O=[N+]([O-])c1ccccc1-c1ccccc1 | -1.39% (inactive)
38 | N#C/C=C/C#N | -2.32% (inactive)
39 | Nc1ccc2ccccc2c1 | 2.15% (inactive)
40 | N#CC(Cl)(Cl)Cl | 1.68% (inactive)
